High-throughput results from PubChem.
In the library only some 19% were active in any assay of this set; here they are far more common.
TDP1 cell CPT – growth inhibition of DT40 Tdp1-/-;hTDP1 cells with camptothecin (screen for TDP1 inhibitors); 420,000 tested, 12% active; AID 686979; Potency, µM (titrated, usually from 46.2 µM), without a hit: top-dose activity change, negative = growth inhibition, actives largely listed as inhibitors; chicken DT40 Tdp1-/-;hTDP1 cells + 20 nM CPT, ATP luminescence, 48 h; also: potency is read from the fitted curve at half-maximal effect; nearly all actives have a fitted effect of over 55% in size
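Cell growth measured by CellTiter-Glo luminescence after a minimum 48 h, 37 C compound exposure with 20 nM CPT in Tdp1-knockout DT40 cells stably expressing hTDP1, seeded 400/well; qHTS titration format.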
IL1B secr inh – inhibitors of inflammasome signaling (IL-1 beta secretion) | THP-1 LPS/ATP IL-1B secretion, AlphaLISA, 16 h; stronger effect = lower value | activity change, % at 57.5 µM | 360,000 tested, 4.7% active | AID 743279; in the data active = activity change below about -50%; inconclusive = mostly about -30% to -49%
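Secreted IL-1B measured by AlphaLISA bead assay after 16 h compound exposure of THP-1 cells; compounds (final up to 57.5 uM) added 1 h before LPS (250 ng/mL) and ATP (1.25 mM) stimulation; lower signal means less secretion.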
HT1080 IDH1KD tx – HT-1080 IDH1 knockdown cell toxicity (counter line); HT-1080 IDH1 knockdown viability, ATP luminescence, 48 h; Potency, µM (top dose mostly 46.1 µM), without a hit: at the top dose activity, negative = toxicity, hits mostly cytotoxic; 360,000 tested, 2% active;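 also: potency is read from the fitted curve at half-maximal effect; 0% = DMSO wells and -100% = cell-free medium wells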
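IDH1KD HT-1080 cells, 750/well, RPMI + 5% FBS; compound pinned after 2 h settling; 48 h, 37 °C; CellTiter-Glo luminescence; % activity normalised to DMSO and no-cell wells; curves fitted, classed by r2 and efficacy.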
TDP1 cell noCPT – qHTS for Inhibitors of human tyrosyl-DNA phosphodiesterase 1 (TDP1): qHTS in cells in absence of CPT. DT40 Tdp1-/- hTDP1 cells, no CPT, ATP luminescence, 48 h. Potency, µM (top dose mostly 46.2 µM), for inactives: top-dose activity change, negative = growth inhibition, most hits filed as inhibitors. 420,000 tested, 15% active. AID 686978, 2013; also: potency is read from the fitted curve at half-maximal effect; nearly all actives have a fitted effect of over 55% in size
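Stably hTDP1-transfected Tdp1-null chicken DT40 cells were treated with library compounds minus camptothecin and grown for at least 48 hr at 37 °C, after which cellular ATP was quantified by luminescence.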
HT1080-NT tox – kills 2HG-producing HT-1080-NT fibrosarcoma cells. HT-1080-NT fibrosarcoma viability, CellTiter-Glo ATP luminescence, 48 h. 360,000 tested, 1.6% active. Potency, µM (series often up to 46.1 µM), without a hit: top-dose activity, negative = less viability, actives largely listed as cytotoxic. AID 686970;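 also: NT is the 2HG producing partner of a matched IDH1 knockdown line; potency is read from the fitted curve at half-maximal effect; 0% = DMSO-treated cells and -100% = media-only wells without cells; nearly all actives have a fitted effect of over 55% in size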
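Compounds were tested in concentration-response format on HT-1080-NT cells for 48 hours at 37 degrees C. Cell viability came from CellTiter-Glo luminescence; curves were classified by r2, response magnitude and activity.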
Numbers without * were called inactive; ? = inconclusive; . = not tested or not shown; [ ] = another dose, or the depositor's remark. Unless noted, calls follow the shape of the dose curve; as a rule, active = well fitted curve in the direction sought with a large enough effect; inconclusive = small, poorly fitted or top-dose-only effect, or another doubt; inactive = no such curve, though single readings can be large; an effect the other way counts as inactive or inconclusive. Unless noted, % is scaled to controls: 0 for no effect and ±100 for the full control effect.

SMILES	TDP1 cell CPT	IL1B secr inh	HT1080 IDH1KD tx	TDP1 cell noCPT	HT1080-NT tox
O=C(Nc1cccnc1)c1ccccc1F	-3%	-14	3%	1%	22%
Cc1c(C(=O)COC(C)(C)C)[nH]c2ccccc12	21µM*	-1	-1%[9.24 µM]	?	5%
COCCNC(=O)c1cccc(OC2CCN(Cc3ccc(C(C)C)cc3)CC2)c1	?	-69*	?	?	?
COc1cc(Cl)c(CN2CCCC(CO)(Cc3ccccc3F)C2)cc1OC (stereo not drawn)	-6%	?	?	?	-21%
COc1ccc(-c2noc(CCCC(=O)N3CCOCC3)n2)cc1	?	10	-5%	?	-4%
COc1cc(OC)cc(-c2c(C#Cc3ccsc3)c3cc(-c4ccc(N(C)C)nc4)ccc3n2C)c1	?	14	1%	21µM*	12%
C=CC[C@@H](CC(=O)N(CCO)Cc1ccccc1)C(=O)N[C@H](COC(=O)[C@@H](CC=C)Cc1ccc(F)cc1)C(C)(C)C	21µM*	-83*	?	13µM*	?
CCC(c1nnnn1-c1c(C)cccc1C)N1CCN(c2ccc(C(F)(F)F)cc2[N+](=O)[O-])CC1 (stereo not drawn)	?	?	-10%	-58%	29µM*
Cc1ccc(C(=O)Nc2cccc(-c3ccc(N4CCOCC4)nn3)c2)cc1[N+](=O)[O-]	10µM*	-3	-1%	?	5%
CC(=O)c1cn(Cc2ccccc2)c(=O)[nH]c1=O	3%	14	13%	12%	23%
Cc1cccc(NC(=O)CN2C(=O)C3(SCC(=O)N3c3ccccc3)c3ccccc32)c1 (stereo not drawn)	23µM*	.	.	?	.
O=C(COc1ccccc1)NC(=S)Nc1cccc2c(O)cccc12	?	65	?	26µM*	?
COCCCNC(=O)c1c(N)n(-c2cccc(S(N)(=O)=O)c2)c2nc3ccccc3nc12	?	-53*	-12%	?	-21%
Cc1cc(Cl)ccc1OCCCC(=O)N1CCN(C(=O)c2ccco2)CC1	?	-1	-12%	21µM*	6%
Cc1nn(-c2ccc(N3CCCCC3)nn2)c(C)c1CCC(=O)NCc1ccc(OC(C)C)cc1	16µM*	.	.	16µM*	.
Cc1ccccc1N=C1Nc2ccccc2N[C@]12C[C@H]1CCCC(=O)N3CC[C@@H](C2)[C@@H]13	8%	.	.	-24%	.
COc1ccc(Nc2nc(N)c([N+](=O)[O-])c(NC3CCCCC3)n2)cc1	16µM*	-95*	?	?	16µM*
CCc1nnc(NC(=S)Nc2ccccc2)s1	5.8µM*	8	15%	-69%	11%
Nc1c(C(=O)Nc2ccc(Br)cc2)sc2nc(-c3ccco3)ccc12	?	8	-23%	15µM*	-25%
O=C(Nc1cc(C(F)(F)F)ccc1-n1cnc2ccccc21)c1ccccc1	27%	-28	-1%	-15%	-1%
COCCn1c(=O)[nH]c2cc(C(=O)N3CCN(c4cc(C)ccc4C)CC3)ccc2c1=O	?	4	-16%	?	0%
C/C(=N\Nc1ccc2nncn2n1)c1ccco1	1%	3	-3%	0%	-3%
C=CCn1c(=O)c2ccc(C(=O)NCc3ccccc3)cc2n(Cc2ccc(Cl)cc2)c1=O	?	37	-18%	?	-1%
O=C(NCC1CCCO1)c1ccc(NS(=O)(=O)c2ccccc2)cc1 (stereo not drawn)	-8%	-26	10%	-12%	-3%
C=CCn1c(SCC(=O)Nc2cc(C)on2)nc2sc3c(c2c1=O)CCCC3	23µM*	20	16%	9.2µM*	15%
SMILES	TDP1 cell CPT	IL1B secr inh	HT1080 IDH1KD tx	TDP1 cell noCPT	HT1080-NT tox
CCCCCCN1C[C@@H](n2cc(-c3ccc(F)cc3)nn2)[C@H](O)C[C@@H]1c1ccccc1	?	-10	-3%	13µM*	0%
Nc1ccc(CC(N)c2csc(Nc3nncc4ccccc34)n2)cc1 (stereo not drawn)	?	?	-25%	?	?
COCCNc1nc2cc(-c3ccccc3OC)sc2c(=O)n1C	18µM*	41	-16%	13µM*	1%
Oc1ccc(N=Cc2ccc(O)c(O)c2)cc1	?	-55*	?	?	-22%
CCCS(=O)(=O)NC(=O)C1(C)CCCN(C(=O)c2ccc3c(c2)OCO3)C1 (stereo not drawn)	?	44	0%	-1%	27%
O=C(Nc1ccc(F)c(Cl)c1)c1cc(C2CCCCN2C(=O)C2CC2)on1 (stereo not drawn)	26µM*	4	-27%	15µM*	-5%
CCOC(=O)c1oc2ccccc2c1CN1CCN(c2ccccc2)CC1	?	-6	-6%	18µM*	-10%
Cc1ccc(-c2noc(-c3ccc(N4CCOCC4)c([N+](=O)[O-])c3)n2)cc1	-14%	.	.	21µM*	.
CC(CN1CCN(Cc2ccccc2)CC1)OC(=O)c1ccco1 (stereo not drawn)	0%	28	15%	-13%	0%
O=C(c1cccc(C(F)(F)F)c1)C1CCCN(C(=O)CCCn2cncn2)C1 (stereo not drawn)	2%	0	9%	-11%	22%
